Assay outcomes: PubChem, The Scripps Research Institute Molecular Screening Center
hgDAF-12 ag – H. glycines DAF-12 receptor agonists, primary screen, cell-based, luminescence, HEK293, GAL4 fusion, UAS-luciferase. Nuclear hormone receptor DAF-12 (Heterodera glycines), GAL4 fusion. HEK293 GAL4-hgDAF12 UAS-luciferase reporter, agonist luminescence; normalized to butyrate control. activation, % at 6.8 µM. 370,000 compounds, 1.8% hits. AID 687014, 2013;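 active means activation above a cutoff set at the mean of all screened compounds plus 3 SD, cut at about 10% in these data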
Wee1 stabilizer – Wee1 degradation inhibitors, primary screen, cell-based, HeLa, Wee1K328M-luciferase, luminescence | Wee1-like protein kinase (Homo sapiens), P30291 | HeLa Luc-Wee1K328M stability; 100% = proteasome inhibitor MG132 effect | reporter increase, % at 5 µM | 220,000 compounds, 1.2% hits;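 active means activation above the mean of all tested compounds plus 3 SD, set per screening run, cut at about 8.8% in these data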;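 further: cells exposed to compound for 20 h before luminescence read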
ssDAF12 agonist – S. stercoralis DAF-12 nuclear receptor activators, primary screen, cell-based, luminescence, HEK293, GRIP1 co-expression, lit1-tk-luc; Nuclear hormone receptor DAF-12 (Strongyloides stercoralis); HEK293 ssDAF-12/GRIP1 lit1-tk-luc reporter; % of 3 µM dafachronic acid response; activation, % at 6.8 µM; 370,000 compounds, 1% hits; AID 652126, 2013;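 active means activation above the mean over all tested compounds plus 3 SD, cut at about 0.9% in these data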
DAX1 inh-1 – DAX1 (NR0B1) inhibitors on StAR promoter, primary screen, cell-based, luminescence, SF-1 (NR5A1), full-length DAX-1; HEK293T StAR-luciferase reporter, SF-1/DAX-1 repression relief; AID 652010, 2013; inhibition, % at 6.8 µM; 370,000 compounds, 1.1% hits;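 active means inhibition above the mean over all tested compounds plus 3 SD, cut at about 3.6% in these data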;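 further: higher inhibition means more luminescence from relief of DAX-1 repression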
DAX1 inh-2 – DAX1 (NR0B1) inhibitors, primary screen, cell-based, HEK293, Gal4-DAX1, luciferase luminescence | Nuclear receptor subfamily 0 group B member 1 (Homo sapiens), P51843 | HEK293 Gal4-DAX1 luciferase reporter | inhibition, % at 6.75 µM | 340,000 compounds, 0.99% hits | AID 504766, 2011;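 active means inhibition above the mean over all tested compounds plus 3 SD, cut at about 4.2% in these data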;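 further: inhibition shows as a rise in luminescence from relieved DAX1 repression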
Target sequence (P51843 207-470 limits assumed): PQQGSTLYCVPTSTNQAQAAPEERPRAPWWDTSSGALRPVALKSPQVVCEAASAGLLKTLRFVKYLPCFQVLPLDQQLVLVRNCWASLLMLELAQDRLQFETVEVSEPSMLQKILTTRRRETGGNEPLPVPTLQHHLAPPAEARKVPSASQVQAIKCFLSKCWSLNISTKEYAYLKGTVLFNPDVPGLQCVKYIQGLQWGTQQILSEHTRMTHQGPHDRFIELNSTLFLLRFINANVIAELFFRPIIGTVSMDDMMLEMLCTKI
hcDAF12 agonist – H. contortus DAF-12 nuclear receptor activators, primary screen, cell-based, luminescence, HEK293, lit1-tk-luc reporter; HEK293 hcDAF-12 lit1-tk-luc reporter; 0% DMSO, 100% Δ7-dafachronic acid; activation, % at 6.8 µM; 370,000 compounds, 1.4% hits;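 active means activation above the mean of all tested compounds plus 3 SD, cut at about 5.5% in these data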
Wee1 degr conf – Wee1 degradation inhibitors, confirmation, cell-based, HeLa, Wee1K328M-luciferase, luminescence, triplicate | activation, % at 5 µM | 1,100 compounds, 4% hits | HeLa Luc-Wee1K328M degradation; vehicle 0%, proteasome-blocked wells 100% | shares compounds with Wee1 stabilizer; in the data active means activation above about 8.9%
Of the large screens only hits and unclear results are named; the others gave an inactive call (follow-up assays come after a bar, where shown). An excerpt weighted towards active compounds, which were near 4.6% of everything screened.

COc1cccc(-c2nnc(-c3ccco3)o2)c1	hgDAF-12 ag 12, Wee1 stabilizer 11 | Wee1 degr conf inactive
CC(C)n1ncc2c(C(=O)Nc3ccccc3SCC(N)=O)cc(C3CC3)nc21	none (no result: Wee1 stabilizer)
[O-]/C(=C(\C(=S)Nc1cccc2ccccc12)[n+]1ccccc1)c1cccs1	none
O=C(CCc1nc2ccccc2c(=O)[nH]1)NNC(=O)COc1ccccc1Cl	none (no result: Wee1 stabilizer)
Cc1ccc(Nc2c(-c3ccco3)nc3nc(C)cc(C)n23)cc1	Wee1 stabilizer 31 | Wee1 degr conf inactive
CCOC(=O)c1cnc2ccc(OC)cc2c1NCc1ccccc1	Wee1 stabilizer 13 | Wee1 degr conf inactive
COCC(=O)N1CCC2CC1c1c(-c3ccc(C(F)(F)F)cc3)cccc12 (configuration not stated)	none (no result: Wee1 stabilizer)
FC(F)(F)c1cc(CNC2CCC23CCCCC3)ccc1Cl (configuration not stated)	none (no result: Wee1 stabilizer, DAX1 inh-1, DAX1 inh-2)
COc1ccc(C2C(C(=O)Nc3ccc(Cl)cc3)CCC(=O)N2c2ccc(OC)cc2)cc1 (configuration not stated)	none (no result: Wee1 stabilizer, DAX1 inh-2)
CCCS(=O)(=O)N1CCN(S(=O)(=O)c2ccccc2[N+](=O)[O-])CC1	Wee1 stabilizer 11 (no result: DAX1 inh-2) | Wee1 degr conf inactive
COc1cccc(C(O)c2ncc(-c3ccccc3)[nH]2)c1 (configuration not stated)	none (no result: Wee1 stabilizer, DAX1 inh-2)
O=C(O)C1(c2ccccc2)CCC(Nc2ccccc2)C1 (configuration not stated)	none (no result: Wee1 stabilizer)
CN1/C(=C\C(=O)Nc2cccc(Cl)c2)C(C)(C)c2ccccc21	Wee1 stabilizer 19 | Wee1 degr conf inactive
COc1ccccc1CNCC(=O)Nc1ccc(C(F)(F)F)cc1	Wee1 stabilizer 12 | Wee1 degr conf inactive
Cn1c(SCC(=O)c2ccccc2)nnc1-c1cnccn1	Wee1 stabilizer 13 | Wee1 degr conf inactive
CCn1c(=O)c(C(=O)NCc2ccccc2)c(O)c2ccccc21	none (no result: Wee1 stabilizer)
O=C1N=C(N2CCCC2)S/C1=C\c1ccccc1	none
CC(C)C[C@H]1CN(CCCC[C@@H]2CNC(=O)C(=O)N2Cc2ccccc2)C(=O)C(=O)N1CCc1ccccc1	none (no result: Wee1 stabilizer, DAX1 inh-2)
CCC(=O)Nc1ccc(-c2cc3ccccc3oc2=O)cc1	Wee1 stabilizer 22 | Wee1 degr conf inactive
CSc1nccc(Oc2cncc(Cl)c2)n1	Wee1 stabilizer 17 | Wee1 degr conf inactive
CCS(=O)(=O)N1CCN(c2ccc([N+](=O)[O-])c(NCC3CCCO3)c2)CC1 (configuration not stated)	Wee1 stabilizer 12 | Wee1 degr conf inactive
COc1ccc(-c2noc(CN(C)Cc3ccc(C)o3)n2)cc1	Wee1 stabilizer 12 | Wee1 degr conf inactive
COc1ccc(NC(=O)C2(C)CCN2CCc2ccccc2)cc1OC (configuration not stated)	none (no result: Wee1 stabilizer, DAX1 inh-2)
Cc1noc(C)c1C(C)C1=CCCCC1 (configuration not stated)	none (no result: Wee1 stabilizer, DAX1 inh-2)
Cc1ccc(C(=O)NCC(=O)OCC(=O)Nc2cc(C)c(C)cc2[N+](=O)[O-])cc1	none
CCOC(=O)C1=CCC(c2ccccc2)N(S(=O)(=O)c2ccccc2C)C1 (configuration not stated)	none (no result: Wee1 stabilizer, DAX1 inh-2)
Cc1ccc(Nc2nc(CSc3nnc(-c4cccnc4)n3-c3ccccc3C)cs2)cc1	none
N#Cc1c(C(F)(F)F)cc(C2CC2)[nH]c1=O	Wee1 stabilizer 15 | Wee1 degr conf inactive
Cc1cc(C)c2c(N=NN(C)C)[nH]nc2n1	Wee1 stabilizer 13 | Wee1 degr conf inactive
Cc1ccc(O)c(C(CC(=O)NCc2ccco2)c2ccccc2)c1 (configuration not stated)	Wee1 stabilizer 11 | Wee1 degr conf inactive
NC(=S)c1csc(CCNC(=O)c2ccccc2)n1	none (no result: Wee1 stabilizer)
COc1ccc(OCc2nc(N)nc(Nc3ccccc3OC)n2)cc1	Wee1 stabilizer 18 | Wee1 degr conf inactive
O=C1c2cccc3cccc(c23)C(=O)N1CC1CCCO1 (configuration not stated)	none
Cc1cccc2c(CC(=O)Nc3ccccc3)noc12	Wee1 stabilizer 13 | Wee1 degr conf inactive
CCN(CC)CCN(C(=O)c1ccc(CN2CCCCC2)o1)C(C(=O)NC1CCCCC1)c1ccc(F)cc1 (configuration not stated)	Wee1 stabilizer 11 | Wee1 degr conf inactive
C=CCc1cccc2cc(C(=O)NC3CCCCC3)c(=O)oc12	Wee1 stabilizer 17 (no result: hgDAF-12 ag, ssDAF12 agonist, DAX1 inh-1, hcDAF12 agonist) | Wee1 degr conf inactive
O=C(c1ccccc1Cl)N1CCSCC1	Wee1 stabilizer 20 | Wee1 degr conf inactive
CN(c1ccccc1)S(=O)(=O)c1cccc(C(=O)NCC(c2cccs2)N2CCOCC2)c1 (configuration not stated)	none (no result: Wee1 stabilizer)
O=C(CC1CCCCC1)NCCOc1ccccc1	none
CCCN(Cc1nnc(-c2ccccc2Cl)o1)C(=O)c1oc2ccccc2c1C	none (no result: Wee1 stabilizer)
O=C(c1ccc(Br)o1)N1CCc2ccccc21	Wee1 stabilizer 13 (no result: hgDAF-12 ag, ssDAF12 agonist, DAX1 inh-1, DAX1 inh-2, hcDAF12 agonist) | Wee1 degr conf inactive
C=CCn1c(SCc2cc(=O)n3cc(C)ccc3n2)nnc1-c1ccc(F)cc1	Wee1 stabilizer 15 | Wee1 degr conf inactive
Cc1ccc(C)c(CN2CCC(CNC(=O)Nc3ccc(Br)cc3F)CC2)c1	none (no result: Wee1 stabilizer)
COc1ccc(CCN2C(=O)N(c3ccc(OC)cc3)C(=O)C2CC(=O)Nc2ccccc2)cc1 (configuration not stated)	Wee1 stabilizer 21 | Wee1 degr conf inactive
COC(=O)Cc1[nH]n(-c2nc3ccccc3s2)c(=O)c1C(C)=O	none
CCCC(C)C(=O)OCC(=O)NCc1ccc(OC)c(OC)c1 (configuration not stated)	Wee1 stabilizer 14 | Wee1 degr conf inactive
Clc1cccc(CNc2nc(-c3ccccn3)nnc2-c2ccccc2)c1	none (no result: Wee1 stabilizer, DAX1 inh-1, DAX1 inh-2)
O=C(Nc1ccc(O)cc1)/C(=C/c1ccco1)NC(=O)c1ccccc1	Wee1 stabilizer 12 | Wee1 degr conf inactive
